Measured values: PubChem BioAssay (NCATS)
The source made the active and inactive calls. Calls come from the whole dose curve; as a rule, active = well fitted curve in the direction sought with a large enough effect; inconclusive = small, poorly fitted or top-dose-only effect, or another doubt; inactive = no such curve, though single readings can be large or run the other way.

Assay: qHTS for compounds that reverse cellular toxicity of Amyloid beta (A-beta) peptide in yeast: LOPAC Validation Assay (AID 720559)
Settings: yeast expressing A-beta; series mostly up to 46.1 µM
From the text: The A-beta peptide is produced by the processing of the amyloid precursor protein (APP) by two proteases, beta and gamma secretases. […] A-beta42 is regarded as the most amyloidogenic form due to its hydrophobicity; however, precisely how A-beta42 induces neurotoxicity is unclear. To understand further this biology and its potential therapeutic implications for human neurodegenerative disease, a quantitative high-throughput screen for compounds that reverse the cellular toxicity of the A-beta peptide was developed.
A yeast based screen was used because it recapitulates the salient feature of protein mis-folding disorder accurately. This cell-based phenotypic screen provides a significant, unbiased advantage by letting the compounds and models inform us which proteins or pathways are most relevant. The ideal chemical candidates would therefore have activity in both our primary yeast and secondary neuronal toxicity assays, as well as in mouse models. They will be valuable tools for dissecting diverse protein homeostasis pathologies and could potentially become the focus for future pre-clinical development. For this […] assay, inhibition of A-beta rescues the toxic effect in the yeast cell, resulting in increase of signals.
NIH Chemical Genomics Center [NCGC]
NIH Molecular Libraries Probe Centers Network [MLPCN]
Assay Submitter (PI): Susan Lindquist, Whitehead Institute, Massachusetts Institute of Technology
[1] Vassar R,et al (1999). Beta-secretase cleavage of Alzheimer's amyloid precursor protein by the transmembrane aspartic protease BACE. Science. 286: 735-741.
[2] Yan R, et al (1999). Membrane-anchored aspartyl protease with Alzheimer's disease beta-secretase activity. Nature.
Two and a half microliter / well of yeast growth medium were dispensed in a 1536 assay plate. Compounds were pinned using the Kalypsys robotic system followed by addition of 2.5 uL / well yeast solution. The assay plates were incubated at 30 C. After 48 hr, the absorbance signal at 600 nm was obtained using the PerkinElmer ViewLux plate reader to assess yeast growth. The data was normalized to the positive control of an equimolar mixture of ferric chloride (FeCl3) and clioquinol and to the negative control DMSO.

Structure (SMILES) | outcome
NC(N)=Nc1nc(CSCC/C(N)=N/S(N)(=O)=O)cs1 | inactive
O=C(O)CCc1nc(-c2ccccc2)c(-c2ccccc2)o1 | inactive
CC(=O)CCCCn1c(=O)c2c(ncn2C)n(C)c1=O | inactive
CC(=O)c1ccc(S(=O)(=O)NC(=O)NC2CCCCC2)cc1 | inactive
CCN(CC)C(=O)c1ccc(O)c(OC)c1 | inactive
C[N+](C)(C)CCCCCC[N+](C)(C)C | inactive
COc1ccccc1N1CCN(CCCNc2cc(=O)n(C)c(=O)n2C)CC1 | inactive
CCCNC(=O)NS(=O)(=O)c1ccc(Cl)cc1 | inactive
CCN1CCC[C@H]1CNC(=O)c1cc(S(N)(=O)=O)ccc1OC | inactive
Clc1ccc(Cn2c(CN3CCCC3)nc3ccccc32)cc1 | inactive
O=C1NC(=O)C(c2ccccc2)(c2ccccc2)N1 | inactive
CC/C(=C(\c1ccccc1)c1ccc(OCCN(C)C)cc1)c1ccccc1 | inactive
COc1cccc(-c2cc(=O)c3ccccc3o2)c1N | inactive
CC(=O)N[C@@H](CS)C(=O)O | inactive
NCCS | inactive
O=c1cc(-c2ccc(O)cc2)oc2cc(O)cc(O)c12 | inactive
CC(=O)O[C@]1(C(C)=O)CC[C@H]2[C@@H]3C=C(Cl)C4=CC(=O)[C@@H]5C[C@@H]5[C@]4(C)[C@H]3CC[C@@]21C | inactive

Structure (SMILES) | outcome
CC(C)(C)c1ccc(C(O)CCCN2CCC(C(O)(c3ccccc3)c3ccccc3)CC2)cc1 (stereo not drawn) | inactive
CCn1cc(C(=O)O)c(=O)c2ccc(C)nc21 | inactive
COC(=O)[C@@H]1[C@H]2C[C@H]3c4[nH]c5ccccc5c4CCN3C[C@@H]2CC[C@@H]1O | inactive
O=C(NCCN1CCOCC1)c1ccc(Cl)cc1 | inactive
CC1(C)CCC2=C(O1)c1ccccc1C(=O)C2=O | inactive
CC1=C(/C=C/C(C)=C/C=C/C(C)=C/C(=O)Nc2ccc(O)cc2)C(C)(C)CCC1 | inactive
CCN(CC)CCNC(=O)c1ccc(N)cc1 | inactive
Clc1ccc(C(c2ccc(Cl)cc2)n2cc[n+](CC(OCc3ccc(Cl)cc3Cl)c3ccc(Cl)cc3Cl)c2)cc1 (stereo not drawn) | inactive
CCN(CC)CCOC(=O)c1ccc(N)cc1 | inactive
Cc1cccc(C)c1OCC(C)N (stereo not drawn) | inactive
CC(C)NCC(O)COc1cccc2[nH]ccc12 (stereo not drawn) | inactive
O=C1NCC2(CCN(CCc3ccccc3)CC2)O1 | inactive
CCCCC1C(=O)N(c2ccccc2)N(c2ccccc2)C1=O | inactive
CCCCCN(C)CCC(O)(P(=O)(O)O)P(=O)(O)O | inactive
CN(C)CCC(c1ccccc1)c1ccccn1 (stereo not drawn) | inactive
COc1ccc(Cc2nccc3cc(OC)c(OC)cc23)cc1OC | inactive
